Data: PubChem BioAssay (EPA / NIEHS)
Several values for one entry are separate records, joined by “and”; a condition that tells them apart may be missing. Equal values may be shown once. Inconclusive results are not listed. Activity calls are given as the source filed them. The calls were made as follows, unless noted: active = hit-call score of the fitted dose curve at least 0.9, where 1 is the maximum; inconclusive = response in the unintended direction; inactive = score below 0.9.

Assays:
[1] = CCTE_Deisenroth_AIME_384WELL_CTox_Active: Cytotoxicity Assessment (CTOX) in CCTE's 384-well Estrogen Receptor Transactivation Assay with AIME metabolic competence (metabolism positive), Deisenroth Lab (AID 2284037);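 also: chemicals first conditioned 2 h by alginate-bound induced rat liver S9 before cells; activity means signal loss indicating cell death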
In short: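 Chemicals pre-incubated 2 hours with alginate-immobilised phenobarbital/beta-naphthoflavone-induced male Sprague Dawley rat liver S9, then conditioned medium applied 24 hour to VM7Luc4E2 cells. Viability by fluorogenic protease substrate; 10-point series 0.002 - 200 uM.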

[2] = molecular target: Estrogen receptor (Homo sapiens) (UniProt P03372); test: CCTE_Deisenroth_AIME_384WELL_LUC_Inactive: CCTE's 384-well Estrogen Receptor Transactivation Assay without AIME metabolic competence (ERTA luciferase; metabolism negative), Deisenroth Lab (AID 2284038);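 also: VM7Luc4E2 breast cells given medium preincubated 2 h with S9-free microspheres; hits raise estrogen receptor luciferase signal so potencies reflect agonists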
Estrogen receptor (Homo sapiens), sequence (P03372 whole entry, looked up): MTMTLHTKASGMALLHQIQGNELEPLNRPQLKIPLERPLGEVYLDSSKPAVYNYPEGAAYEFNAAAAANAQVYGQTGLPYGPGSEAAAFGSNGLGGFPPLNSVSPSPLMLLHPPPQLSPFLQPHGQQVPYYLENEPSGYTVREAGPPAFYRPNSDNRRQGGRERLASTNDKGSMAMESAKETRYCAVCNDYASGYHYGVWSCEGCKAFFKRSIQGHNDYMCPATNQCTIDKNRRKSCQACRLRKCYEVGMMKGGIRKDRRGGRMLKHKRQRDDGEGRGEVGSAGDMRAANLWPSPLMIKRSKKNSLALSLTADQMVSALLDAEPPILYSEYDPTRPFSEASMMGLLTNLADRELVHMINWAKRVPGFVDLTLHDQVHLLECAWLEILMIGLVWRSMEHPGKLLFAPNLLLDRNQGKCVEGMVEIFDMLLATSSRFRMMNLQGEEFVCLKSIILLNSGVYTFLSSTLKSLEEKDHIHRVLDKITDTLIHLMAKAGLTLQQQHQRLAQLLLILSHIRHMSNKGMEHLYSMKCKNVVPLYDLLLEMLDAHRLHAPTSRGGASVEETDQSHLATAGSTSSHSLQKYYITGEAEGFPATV
In short: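 Chemicals (10-point series, 0.002 - 200 uM) were incubated 2 hours with alginate-water microsphere lids lacking S9, then the conditioned medium was transferred to VM7Luc4E2 breast cells for 24 hour. Luciferase induction was read by bioluminescence, fitted upward relative to 17beta-estradiol.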

[3] = CCTE_Deisenroth_AIME_384WELL_CTox_Inactive: Cytotoxicity Assessment (CTOX) in CCTE's 384-well Estrogen Receptor Transactivation Assay without AIME metabolic competence (metabolism negative), Deisenroth Lab (AID 2284039);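 also: cell viability via live-cell protease substrate cleaved to fluorescent probe; cells exposed 24 h to medium preincubated 2 h with alginate-water beads without S9; loss of fluorescence signal means loss of viability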
In short: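 VM7Luc4E2 cells, metabolism-negative arm: test chemicals (0.002–200 uM, 10 points) pre-incubated 2 h with alginate-water microspheres, then medium transferred to cells for 24 h. Viability read as protease-substrate cleavage to fluorescent probe; loss-of-signal, bidirectional fitting.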

[4] = CCTE_Shafer_MEA_dev_active_electrodes_number: CCTE's Neural Network Formation Assay for Number of Active Electrodes, Shafer Lab (AID 2284040);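 as to AC50: potency for loss of active electrodes versus DMSO so lower counts are hits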
In short: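 Rat cortical primary cultures, 1.5 x 10^5 cells/well, PEI-coated MEA, laminin drop. Continuous exposure DIV 0–12; full media/compound change DIV 5, 9. Readout: electrodes with mean firing ≥5 spikes/min; AUC across days; loss vs DMSO.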

[5] = CCTE_Shafer_MEA_dev_bursting_electrodes_number: CCTE's Neural Network Formation Assay for Number of Bursting Electrodes, Shafer Lab (AID 2284043);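 as to AC50: potency is for loss of bursting electrodes relative to DMSO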
In short: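 Primary rat cortical neurons plated on 16-electrode MEA wells, exposed from day 0 with compound renewed at DIV 5 and 9. Electrodes bursting ≥1 burst per 2 min counted on days 5, 7, 9 and 12; trapezoidal AUC across days, fitted for loss versus DMSO.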

[6] = CCTE_Shafer_MEA_dev_per_burst_interspike_interval: CCTE's Neural Network Formation Assay for Burst Interspike Interval, Shafer Lab (AID 2284044; active = hit-call score of the fitted dose curve at least 0.9, where 1 is the maximum; inactive = score below 0.9;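 also: mean spike spacing inside bursts as AUC over recordings on days 5 7 9 12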;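 as to AC50: potency for a decrease of within-burst interspike interval below DMSO level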)
In short: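 Rat cortical primary cultures, 16 electrodes/well; compound from plating, renewed with full media change DIV 5 and 9. Spikes via adaptive detector; per-burst ISI well-mean over active bursting electrodes; AUC of DIV 5/7/9/12 recordings; loss-direction fit vs DMSO.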

[7] = CCTE_Shafer_MEA_dev_burst_duration_mean: CCTE's Neural Network Formation Assay for Mean Burst Duration, Shafer Lab (AID 2284045; active = hit-call score of the fitted dose curve at least 0.9, where 1 is the maximum; inactive = score below 0.9)
In short: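 Primary rat cortical neurons on 48-well 16-electrode MEA plates, exposed from day 0 with renewal at DIV 5 and 9; spontaneous activity recorded on days 5, 7, 9, 12. Well-mean burst duration across bursting electrodes, collapsed as trapezoidal AUC; DMSO baseline.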

[8] = CCTE_Shafer_MEA_dev_interburst_interval_mean: CCTE's Neural Network Formation Assay for Mean Interburst Interval, Shafer Lab (AID 2284046; active = hit-call score of the fitted dose curve at least 0.9, where 1 is the maximum; inactive = score below 0.9;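 also: well-mean interburst interval of bursting electrodes as AUC over four recording days; curve fitted for decrease in interburst interval relative to DMSO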)
In short: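 Recordings on days 5, 7, 9 and 12 give well-mean interburst interval across actively bursting electrodes, summarized as area under the curve. Cultures: rat cortical neurons, continuous exposure from day 0, compound renewed at feeds; decrease analyzed versus DMSO.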

[9] = CCTE_Shafer_MEA_dev_network_spike_number: CCTE's Neural Network Formation Assay for Number of Network Spikes, Shafer Lab (AID 2284048; active = hit-call score of the fitted dose curve at least 0.9, where 1 is the maximum; inactive = score below 0.9;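 as to AC50: fit as a loss of signal meaning fewer network spikes than DMSO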)
In short: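 Primary rat cortical neurons on PEI/laminin 48-well MEA plates, dosed from plating day 0 for 12 days, renewed at DIV 5 and 9. Network spike counts recorded DIV 5, 7, 9, 12, collapsed as trapezoidal AUC; DMSO baseline.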

[10] = molecular target: Estrogen receptor (Homo sapiens) (UniProt P03372); test: CCTE_Deisenroth_AIME_384WELL_LUC_Shift: CCTE's 384-well Estrogen Receptor Transactivation Assay with AIME metabolic competence data shift (ERTA luciferase; difference in metabolism positive and negative), Deisenroth Lab (AID 2284041; active = hit-call score of the fitted dose curve at least 0.9, where 1 is the maximum; inactive = score below 0.9;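 also: shift is response with S9 minus without S9 so positive means metabolism raised ER signal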)
In short: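 Chemicals (0.002–200 uM, 10 points) pre-incubated 2 h with alginate-encapsulated induced male Sprague Dawley rat liver S9 or S9-free, then medium applied 24 h to VM7Luc4E2 cells; luciferase. Endpoint is per-concentration difference, S9-positive minus negative.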

OCCOCCO
outcome [1]: inactive
outcome [2]: inactive
outcome [3]: inactive
outcome [4]: inactive
outcome [5]: inactive
outcome [6]: inactive
outcome [7]: inactive
outcome [8]: inactive
outcome [9]: inactive

Cc1cc(N=Nc2ccccc2C)ccc1N
AC50 [1]: 107 µM (active)
AC50 [3]: 103 µM (active)

O=C1CCCO1
outcome [1]: inactive

Oc1ccc2ccc3cccc4ccc1c2c34
AC50 [1]: 88.4 µM (active)
outcome [3]: inactive

CCCCCOC(=O)c1ccccc1C(=O)OCCCCC
outcome [1]: inactive
outcome [2]: inactive
AC50 [3]: 19.8 µM (active)
outcome [10]: inactive

CCOc1cccc(C2(N3CCN(c4ccccc4)CC3)CCC(C)CC2)c1 (stereo unspecified)
outcome [1]: inactive
outcome [2]: inactive
outcome [3]: inactive
outcome [10]: inactive

Cc1ccc(N)c(N)c1
outcome [1]: inactive
outcome [3]: inactive

CCCCCCCCOC(=O)c1ccc(C(=O)OCCCCCCCC)c(C(=O)OCCCCCCCC)c1
outcome [1]: inactive
outcome [3]: inactive

CN(C)[C@@H]1C(=O)C(C(N)=O)=C(O)[C@@]2(O)C(=O)C3=C(O)c4c(O)cccc4[C@@](C)(O)[C@H]3C[C@@H]12
outcome [1]: inactive
AC50 [3]: 103 µM (active)
outcome [4]: inactive
outcome [5]: inactive
outcome [6]: inactive
outcome [7]: inactive
outcome [8]: inactive
outcome [9]: inactive

Nc1ccc(Oc2ccc(N)cc2)cc1
outcome [1]: inactive

O=C(N[C@H](c1ccccc1)[C@@H]1CN2CCC1CC2)c1c(Cl)ccc(C(F)(F)F)c1Cl
outcome [1]: inactive

O=[N+]([O-])c1ccc(Oc2ccc(Cl)cc2Cl)cc1
outcome [1]: inactive
outcome [3]: inactive

Clc1ccc(C(c2ccc(Cl)cc2)C(Cl)(Cl)Cl)cc1
outcome [1]: inactive
AC50 [3]: 160 µM (active)
AC50 [4]: 4.02 µM (active) and 7.34 µM (active)
AC50 [5]: 3.96 µM (active) and 6.35 µM (active)
AC50 [6]: 7.74 µM (active) and 9.33 µM (active)
outcome [7]: inactive
AC50 [8]: 7.67 µM (active) and 9 µM (active)
AC50 [9]: 2.58 µM (active) and 2.86 µM (active)
